Only a selection was taken, and hits are over-represented in it overall.
mHTT-CaM PPI inh: disrupts binding of mutant huntingtin to calmodulin; P42858; AID 1671202; inhibition, % at 15 µM; AlphaScreen His-mHTT/GST-CaM binding, luminescence; hit rate 3.6% among 190,000;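 also: 0% = both proteins with DMSO and 100% = one protein alone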
Pf apPOL block: Pf-apPOL DNA polymerase inhibition | Recombinant Pf-apPOL, molecular beacon fluorescence, 1.5 h | inhibition, % at 10 µM | hit rate 0.25% among 210,000
* marks the source's active call; other numbers are inactive results; x = not tested or not shown; ! = not active in a repeat. Rule as the data show it: active = inhibition above about 50%; inactive = the rest.

SMILES	mHTT-CaM PPI inh	Pf apPOL block
O=C(C1CCN(c2nnc(-c3ccccc3)o2)CC1)N1CCCCCC1	8	-5
COC(=O)c1n[nH]nc1C(=O)OC	x	3
COc1ccc(Cl)cc1CN1CCN(c2ccc(N3C(=O)COCC3=O)cc2[N+](=O)[O-])CC1	79*	-8
CCCn1c(-c2ccc(S(=O)(=O)N3CCOCC3)cc2)csc1=Nc1ccccc1	18	-8
CC[C@H]1c2[nH]c3ccc(C(C)C)cc3c2[C@@H]2CCN3C(=O)CCC[C@H]1[C@H]23	71*	-9
Cc1cc(C)n(Cc2cc(C)c(Cn3nc(C)cc3C)cc2C)n1	-2	-3
O=C(O)c1cccc(N2N=C(C(F)(F)F)/C(=C/c3ccc(-c4ccccc4[N+](=O)[O-])o3)C2=O)c1	37	4
COc1ccc(Cc2cnc(NC(=O)c3ccccc3Cl)s2)cc1	4	3
O=C(CCC1CCCN(C(=O)Nc2ccccc2)C1)NCc1cccc(F)c1 (configuration not stated)	-12	-5
C=CCN1[C@@H](Cc2ccccc2)COc2cc(N3CCSCC3)ccc2S1(=O)=O	-14	-4
O=C(c1ccco1)N1CCN(S(=O)(=O)c2ccccc2[N+](=O)[O-])CC1	-4	-2
CCNC(=O)c1cccc2c1CCN2S(=O)(=O)c1ccccc1F	-8	1
CC(C)NS(=O)(=O)c1ccc(NC(=O)Cn2cncn2)cc1	32	-8
COc1cccc(N=Cc2c[nH]c3ccccc23)c1	100*	2
CN(C)C(=O)NC(Nc1cccc([N+](=O)[O-])c1)C(Cl)(Cl)Cl (configuration not stated)	0	-2
CC1Cn2cc(-c3ccc([N+](=O)[O-])cc3)nc2S1 (configuration not stated)	18	51*
COc1ccc(Nc2nc(N(C)C)nc3nccnc23)cc1	55*	-20
O=C(c1cccc([N+](=O)[O-])c1)N1CCOCC1	0	-5
Cc1ccc(N2COc3cc4c(cc3C2)OCO4)cc1C	18	-1
COc1cc(Br)c(CNCc2ccc3c(c2)OCO3)cc1OC	-3	-2
N#Cc1cnc2ccc(F)cc2c1N1CCC(C(=O)Nc2ccccc2F)CC1	2	-2
CCN(CCC#N)c1ccccc1	-4	-4
COc1ccccc1NC(=O)CN(c1ccc(C)cc1C)S(C)(=O)=O	0	-3
O=C1CCC[C@@H]2C[C@@]3(C[C@@H]4CCN1[C@H]24)Nc1cc(Cl)c(Cl)cc1NC3=NCc1ccccc1	98*	-5
O=C(NCC1CCCO1)c1cc(-c2cccnc2)nc2ccccc12 (configuration not stated)	-14	-11
SMILES	mHTT-CaM PPI inh	Pf apPOL block
COc1cc2c(c([N+](=O)[O-])c1)NC(c1ccc(Br)cc1)C1CC=CC21 (configuration not stated)	24	-1
Cc1cc([N+](=O)[O-])ccc1-c1ccc(/C=C2/NC(=O)NC2=O)o1	54*	-4
COc1cccc(N(CC(=O)Nc2ccc(CSc3ccccc3)cc2)S(C)(=O)=O)c1	4	-3
CC1CC(C)CN(c2cc(NCCCC(=O)O)c3c4c(onc24)-c2ccccc2C3=O)C1 (configuration not stated)	65*	0
Cc1cc(C2(c3ccc(O)c(C)c3)C(=O)N(C)c3ccc(Br)cc32)ccc1O	87*	-6
COc1ccc(C(=O)NN2C(=O)CCC2=O)cc1OC	2	5
COc1ccccc1/C=C1\N=C(c2ccc(F)cc2)OC1=O	-1	-2
O=C(CNC(=O)c1ccccc1Cl)c1ccccc1	-13	-3
O=[N+]([O-])c1cccc(C2Nc3c(Cl)cccc3C3C=CCC32)c1 (configuration not stated)	75*!	-1
CSc1cccc(NC(=O)CC2(CC(=O)O)CCCC2)c1	x	-1
OC(COCC12CC3CC(CC(C3)C1)C2)CN1CCC(Cc2ccccc2)CC1 (configuration not stated)	-1	1
CCC(C)NC(=O)c1cnn2c(C)c(Cc3ccccc3C)c(C)nc12 (configuration not stated)	87*	-4
COc1cc2c(c([N+](=O)[O-])c1)NC(C(C)C)C1CC=CC21 (configuration not stated)	97*	-6
CC(C)Oc1ccc(C(=O)Nc2c3c(nn2C(C)(C)C)CS(=O)C3)cc1 (configuration not stated)	2	-40
CC(C)(C)n1[nH]nnc1=S	x	-1
